Source: the supplement of paper PMC7335073
In all, about 4,100 sequences were measured (“relative CpG methylation activity (normalised to average over all NNNCGNNN flanks)”: median about 0.94, highest 2% from about 1.9 on). The list comes from a sample in which the highest values are over-represented; it also holds similar and randomly drawn sequences.

Biological target: DNMT3B catalytic domain (mouse) (UniProt O88509)
Test: relative CpG methylation activity (normalised to average over all NNNCGNNN flanks) (relative (1 = mean)); higher = more methylation of the central CpG
Conditions: system: in vitro, murine catalytic domain; CpG state: hemimethylated substrate pool; residues: 558-859
Method: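 Deep enzymology: a pool of dsDNA substrates with a central CpG flanked by 10 random nucleotides on each side was methylated by the murine DNMT3A or DNMT3B catalytic domain (0.8 mM SAM, 37 °C, 60 min). Methylation was then read out by hairpin ligation, bisulfite conversion and NGS. Values are the average methylation of each NNNCGNNN context (±3 flanks; the outer flanks are random and averaged over), normalised to the overall mean, so 1 = average activity.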

Sequence of DNMT3B catalytic domain (mouse) (O88509 558-859): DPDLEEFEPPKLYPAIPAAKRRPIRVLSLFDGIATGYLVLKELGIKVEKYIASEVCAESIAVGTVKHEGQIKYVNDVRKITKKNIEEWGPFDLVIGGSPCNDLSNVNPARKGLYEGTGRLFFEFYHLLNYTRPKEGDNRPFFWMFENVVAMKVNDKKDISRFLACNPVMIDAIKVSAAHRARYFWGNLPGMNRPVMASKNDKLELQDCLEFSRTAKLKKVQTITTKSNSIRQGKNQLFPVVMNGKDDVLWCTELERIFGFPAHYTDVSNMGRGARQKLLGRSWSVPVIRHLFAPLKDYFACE

Row | Sequence | relative CpG methylation activity
1 | TTTCGATC | 1.95
2 | TGCCGGGG | 0.469
3 | CCTCGAGT | 1.5
4 | TCCCGGGG | 1.21
5 | GTCCGTAT | 0.661
6 | CTGCGCCA | 1.17
7 | TGGCGTGT | 0.0208
8 | TTCCGATC | 2.31
9 | TGACGAGT | 1.21
10 | CTACGGGT | 1.94
11 | CCACGATA | 1.7
12 | ACACGATA | 1.75
13 | ATACGGGA | 1.66
14 | GGACGCGG | 0.51
15 | TTCCGAGC | 1.9
16 | CTACGATC | 1.92
17 | CCCCGGCG | 1.95
18 | CTTCGAAA | 1.57
19 | TAACGAGA | 1.72
20 | GTACGGGT | 1.85
21 | ATACGCCC | 1.69
22 | CTCCGGTT | 1.72
23 | CTACGAAC | 1.91
24 | TTACGATT | 2.01
25 | GTACGATC | 1.73
26 | TTACGCCG | 1.59

Row | Sequence | relative CpG methylation activity
27 | TCTCGGCT | 1.8
28 | ATACGATC | 2.12
29 | GAACGTGC | 1.03
30 | GACCGGGT | 1.03
31 | ATACGAGT | 1.92
32 | AAGCGCCG | 0.713
33 | TAGCGCCT | 0.72
34 | GGTCGATT | 1.49
35 | TCTCGAGA | 1.96
36 | GTACGCGT | 1.4
37 | CTACGACC | 1.82
38 | TTCCGAGT | 1.83
39 | CAACGAGC | 1.74
40 | ATACGAAT | 1.64
41 | AAACGAAA | 1.58
42 | CCTCGAAT | 1.3
43 | AAGCGTTC | 0.586
44 | TTACGAGC | 2.09
45 | CCCCGGCC | 1.77
46 | ATCCGAGC | 1.68
47 | GACCGTTT | 0.177
48 | CTTCGGCA | 1.97
49 | CTACGGGA | 1.91
50 | TTCCGATT | 1.75
51 | ATACGGCT | 1.89
52 | CGACGGCG | 1.93

Row | Sequence | relative CpG methylation activity
53 | ATACGGGG | 1.61
54 | TTACGTCT | 1.64
55 | TACCGCTA | 0.483
56 | AGACGGTA | 1.16
57 | CATCGAAC | 1.6
58 | AGCCGAGC | 1.24
59 | TCACGATA | 1.76
60 | GTACGGGG | 1.6
61 | GTACGGCC | 1.9
62 | TTACGTTG | 1.29
63 | AGCCGAAA | 0.798
64 | CTACGGCC | 1.96
65 | CCACGGCA | 1.74
66 | AAACGTTA | 0.806
67 | CAACGAGT | 1.47
68 | GATCGCTG | 0.405
69 | TTACGAAA | 1.78
70 | AGTCGGTG | 0.863
71 | AGGCGTCT | 0.521
72 | GTACGATA | 1.73
73 | CAACGATG | 1.43
74 | ACACGGCG | 1.6
75 | GACCGTCT | 0.495
76 | GTACGTAC | 1.42
77 | ACCCGGAT | 0.954
78 | CGACGTGC | 0.674

Row | Sequence | relative CpG methylation activity
79 | TTACGGCC | 1.97
80 | GTACGAGC | 1.83
81 | GTACGGTA | 1.61
82 | CTACGAGT | 1.96
83 | CTACGGTC | 1.85
84 | CATCGATC | 1.81
85 | TTACGAAT | 1.76
86 | TCTCGCGG | 0.647
87 | CCACGGCT | 1.89
88 | AGTCGTCG | 0.57
89 | CTACGGCG | 2.04
90 | CAACGGGG | 1.39
91 | ATACGGGC | 1.93
92 | TTTCGGCG | 1.79
93 | GATCGAAC | 1.16
94 | ACGCGATT | 1.09
95 | CAGCGCTG | 0.635
96 | ATACGGTC | 1.68
97 | TTACGGCT | 1.98
98 | GTACGGAC | 1.51
99 | TCACGACC | 1.17
100 | ATACGAGG | 1.72
101 | TTACGTAC | 1.95
102 | AGGCGTGC | 0.175
